Whole data set: some 81,000 sequences, median “one-hybrid fitness for binding parS DNA” near -0.17, cut for the highest 2% near 0.51. The entries come from a sample that favours the highest values as a whole.
B1: Caulobacter ParB omega fusion; a variant is named by its letters at X, in order, B8GW30 (parent)
chain: MESVVVGEPGMSEGRRGLGRGLSALLGEVDAAPAQAPGEQLGGSREAPIEILQRNPDQPRRTFREEDLEDLSNSIREKGVLQPILVRPSPDTAGEYQIVAGERAWRAAQRAGLKTVPIMVRELDDLAVLEIGIIENVQRADLNVLEEALSYKVLMEKFERTQENIAQTIGKSXSHVANXMRLLXLPDEVQSYLVSGELTAXHARAIAAAADPVALAKQIIEGGLSVRETEALARKAPNLSAGKSKGGRPPRVKDTDTQALESDLSSVLGLDVSIDHRGSTGTLTITYATLEQLDDLCNRLTRGI

Variants of: B1
Assay: one-hybrid fitness for binding parS DNA (scaled: cognate 1, non-cognate 0); higher = stronger binding
Conditions: with parS DNA site
Method in brief: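 Caulobacter ParB libraries with four specificity codons randomised were screened by bacterial one-hybrid selection in the E. coli USO strain, using a HIS3 reporter whose site lies 19 bp from the promoter. Selection ran for 48 hours at 37°C on M9 lacking histidine, with 0.1 mM IPTG and 5 mM 3-AT. Plasmids were Illumina-sequenced before and after selection, three replicate libraries were pooled, and variants with under 10 reads were dropped. Fitness is the log change in each variant's read ratio to wild type, rescaled against the cognate and non-cognate sites.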

| Variant | one-hybrid fitness for binding parS DNA |
| --- | --- |
| RICD | ≤ 0.2 |
| RICT | 0.853 |
| RIQT | 0.886 |
| RIWN | 0.455 |
| RIQP | ≤ 0.2 |
| RIGT | 0.924 |
| RIGK | ≤ 0.2 |
| RIQN | 0.449 |
| RICK | 0.208 |
| RIGQ | 0.204 |
| RIWT | 0.83 |
| LPLM | ≤ 0.2 |
| WSVC | ≤ 0.2 |
| AQMM | ≤ 0.2 |
| DELW | ≤ 0.2 |
| QKSV | ≤ 0.2 |
| HVTI | ≤ 0.2 |
| GLLA | ≤ 0.2 |
| RINT | 0.914 |
| RINP | ≤ 0.2 |
| RIST | 0.929 |
| RIYD | ≤ 0.2 |
| RISF | 0.21 |
| RISQ | ≤ 0.2 |
| RIDT | 0.725 |
| RIDR | ≤ 0.2 |

| Variant | one-hybrid fitness for binding parS DNA |
| --- | --- |
| RINN | 0.469 |
| RIDF | 0.257 |
| RIYP | 0.203 |
| RIYT | 0.926 |
| NRPF | ≤ 0.2 |
| CRDC | ≤ 0.2 |
| QFLC | ≤ 0.2 |
| PTYG | ≤ 0.2 |
| RARL | ≤ 0.2 |
| GSHT | ≤ 0.2 |
| MNLG | ≤ 0.2 |
| RIRT | 0.848 |
| RIRR | ≤ 0.2 |
| RIRK | ≤ 0.2 |
| WPQC | 0.245 |
| SGVD | ≤ 0.2 |
| RIFD | ≤ 0.2 |
| RIAD | 0.212 |
| RIAN | 0.432 |
| RIFP | 0.206 |
| RIAS | 1.04 |
| RIFS | 0.995 |
| VTEW | ≤ 0.2 |
| YCGR | ≤ 0.2 |
| AFAS | ≤ 0.2 |
| ARMN | ≤ 0.2 |

| Variant | one-hybrid fitness for binding parS DNA |
| --- | --- |
| VELC | ≤ 0.2 |
| RNNC | 0.869 |
| RNNK | ≤ 0.2 |
| RNDD | ≤ 0.2 |
| RNDC | 0.617 |
| RNNM | 0.28 |
| RNDY | 0.256 |
| RLSF | 0.246 |
| RLSG | 1.01 |
| DFSG | ≤ 0.2 |
| RKSY | 0.366 |
| RMSG | 1.02 |
| RMSK | ≤ 0.2 |
| RKSG | 0.928 |
| RLSQ | ≤ 0.2 |
| RKSK | ≤ 0.2 |
| NFSG | ≤ 0.2 |
| RFSG | 0.97 |
| RMSR | ≤ 0.2 |
| NHHN | ≤ 0.2 |
| WADR | ≤ 0.2 |
| REQN | ≤ 0.2 |
| AVAR | ≤ 0.2 |
| GWDC | ≤ 0.2 |
| RDVW | ≤ 0.2 |
| SSNE | ≤ 0.2 |

| Variant | one-hybrid fitness for binding parS DNA |
| --- | --- |
| RTSQ | ≤ 0.2 |
| RDSG | ≤ 0.2 |
| RCSG | 0.997 |
| RESG | 0.217 |
| RISG | 1.01 |
| RPSG | ≤ 0.2 |
| RSSG | 0.993 |
| RTSY | 0.489 |
| RSSK | ≤ 0.2 |
| RISY | 0.477 |
| RISK | ≤ 0.2 |
| RTSG | 1 |
| EQLF | ≤ 0.2 |
| KYRN | ≤ 0.2 |
| QKYR | ≤ 0.2 |
| DTLV | ≤ 0.2 |
| PHRR | ≤ 0.2 |
| DRAS | ≤ 0.2 |
| GTSE | ≤ 0.2 |
| LHRT | ≤ 0.2 |
| RCDN | 0.376 |
| RPYN | ≤ 0.2 |
| RRRN | 0.788 |
| RCRN | 0.387 |
| RCYN | 0.545 |
| RRYN | 0.557 |

| Variant | one-hybrid fitness for binding parS DNA |
| --- | --- |
| KAEG | ≤ 0.2 |
| AMIC | ≤ 0.2 |
| RGAA | 0.32 |
| RFFA | 0.492 |
| RDAA | ≤ 0.2 |
| RPAA | ≤ 0.2 |
| RSAA | 0.554 |
| RCAA | 0.596 |
| EFAA | ≤ 0.2 |
| RWAA | 0.378 |
| RFAA | 0.559 |
| QVSF | ≤ 0.2 |
| LAKQ | ≤ 0.2 |
| WWDC | ≤ 0.2 |
| RWHK | ≤ 0.2 |
| RQFT | 0.759 |
| RQFR | ≤ 0.2 |
| RQAN | 0.419 |
| RQAT | 0.884 |
| RQFQ | ≤ 0.2 |
| RQAD | ≤ 0.2 |
| MIFS | ≤ 0.2 |
| SNTE | ≤ 0.2 |
| YHPR | ≤ 0.2 |
| RCGL | ≤ 0.2 |
| LEEV | ≤ 0.2 |

| Variant | one-hybrid fitness for binding parS DNA |
| --- | --- |
| SVPL | ≤ 0.2 |
| GMVS | ≤ 0.2 |
| QIKS | ≤ 0.2 |
| REWT | ≤ 0.2 |
| RMWN | 0.43 |
| RCWT | 0.908 |
| RGWT | 0.388 |
| RDWT | ≤ 0.2 |
| RPWT | ≤ 0.2 |
| RMWH | 0.231 |
| RSWT | 0.756 |
| RMWT | 0.904 |
| TNVG | ≤ 0.2 |
| AFWR | ≤ 0.2 |
| TISC | ≤ 0.2 |
| RCEF | ≤ 0.2 |
| RCFS | 1.03 |
| RSFS | 1.01 |
| RCFD | ≤ 0.2 |
| RPFS | ≤ 0.2 |
| RSFD | ≤ 0.2 |
| RSFP | ≤ 0.2 |
| QAPG | ≤ 0.2 |

— a collection of fitness landscapes (doi:10.1016/j.celrep.2020.107928)
